According to PubChem BioAssay (Tox21):
Several values for one entry are separate records, joined by “and”; a condition that tells them apart may be missing. Identical values can stand only once. Records with an inconclusive call do not appear. Where a call stands in place of a potency, no number is given. Some structures have more than one record in an assay (separate samples or runs), and their calls can disagree. Activity calls are given as the source filed them. Calls follow the shape of the dose curve; as a rule, active = well fitted cell-killing curve with a large enough effect in the repeat runs; inconclusive = weak or mixed curves, or effect the other way; inactive = flat fitted curve, though single readings scatter.
Potency is read from the fitted curve at half-maximal effect.

Test: qHTS assay to identify small molecule agonists of the androgen receptor (AR) signaling pathway in the presence of an antagonist - cell viability counter screen (AID 1259379); also: nearly all actives have a fitted effect of over 25% in size
Details: MDA-kb2 viability, CellTiter-Fluor, 16 h; series mostly up to 92.4 µM; activity change, negative = cytotoxicity: at the top concentration
From the text: National Center for Advancing Translational Sciences [NCATS]
NIH Chemical Genomics Center [NCGC]
U.S. Environmental Protection Agency [EPA]
National Institutes of Environmental Health Sciences [NIEHS]
National Toxicology Program [NTP]
U.S. Food and Drug Administration [FDA]
Androgen receptor (AR) is an important member of nuclear receptor family. Its signaling plays a critical role in AR-dependent prostate cancer and other androgen related diseases. Considerable attention has been given in the past decades to develop methods to study and screen for the environmental chemicals that have the potential to interfere with metabolic homeostasis, reproduction, developmental and behavioral functions. Therefore AR binding assay for screening against androgen agonists and antagonists can be used to identify potential endocrine disruptors.
MDA-kb2 cells (from ATCC, deposited by Wilson et al.) are human breast carcinoma cells that were stably transfected with a luciferase reporter gene under control of the MMTV promoter that contains response elements for both androgen receptor (AR) and glucocorticoid receptor (GR). This particular screening for measuring luciferase reporter gene activity using MDA-kb2 cells against Tox21 10K library compounds is a confirmation study on agonist mode screening in the presence of AR-antagonist compound (Nilutamide) at 3.0uM final concentration. The cytotoxicity of the compounds was tested in parallel by measuring the cell viability using CellTiter-Fluor assay system (Promega, Madison, WI) in the same wells.
Tox21 Assay Protocol Summary:
MDA-kb2 cells (cells cultured without CO2) were dispensed at 3,000 cells/well in 4uL of culture medium into white wall/solid-bottom 1536-well plates (Corning Life Sciences, Corning, NY) using a Multidrop Combi (Thermo Fisher Scientific Inc., Waltham, MA) dispenser. The assay plates were incubated at 37C and 0% CO2 for 5hr. One uL of 3.0uM (final concentration) Nilutamide or assay buffer was added using two separate tips of Flying Reagent Dispenser (FRD, Aurora Discovery, San Diego, CA). Then 23nL of compounds dissolved in DMSO at 15 concentrations and positive controls were transferred to the assay plates using a Pintool station (Wako, San Diego, CA). The assay plates were incubated at 37C and 0% CO2 for 16 hr. After 15hr incubation at 37C, 1uL/well CellTiter-Fluor reagent (Promega Corporation) was added to each well of the assay plates using FRD. After 1hr incubation at 37C and 0% CO2, the fluorescence signal was measured using a ViewLux plate reader (PerkinElmer, Shelton, CT).
For `CCCCCCCCCC(=O)OC`, the Potency was “inactive”.
For `Cc1ccc(C)c(O)c1C`, the Potency was “inactive”.
In the case of `CC(C)OB(OC(C)C)OC(C)C`, the Potency is reported as “inactive”.
With `c1ccc2c(c1)Oc1ccccc1S2` the Potency was “inactive”.
In the case of `O=C(c1ccccc1)c1ccccc1O`, the Potency is reported as “inactive”.
In the case of `OC1CCCCCCCCCCC1`, the Potency is reported as “inactive”.
With `O=C(COc1ccc(Cl)cc1)N1CCN(Cc2ccc3c(c2)OCO3)CC1` the Potency was 68.6 µM (active) and inactive.
In the case of `O=P(O)(O)O`, the Potency is reported as “inactive”.
With `Brc1cc(Oc2cc(Br)c(Br)c(Br)c2Br)c(Br)c(Br)c1Br` the Potency was “inactive”.
In the case of `Cc1ccc(C(=O)c2cc(O)c(O)c([N+](=O)[O-])c2)cc1`, the Potency is reported as 54.5 µM (active) and 29.8 µM (active).
With `CC(C)CC(C)(O)C#CC(C)(O)CC(C)C` (stereo not given) the Potency was “inactive”.
In the case of `Cc1c(OCC(F)(F)F)ccnc1CS(=O)c1nc2ccccc2[nH]1` (stereo not given), the “activity change, negative = cytotoxicity” value is reported as -7.92% [at 42.5 µM] (inactive).
For `CC(=O)c1ccccn1`, the Potency was “inactive”.
With `NC=O` the Potency was “inactive”.
In the case of `CCCCC(CC)COP(=O)(OCC(CC)CCCC)OCC(CC)CCCC` (stereo not given), the Potency is reported as “inactive”.
For `C[C@]12CCC(=O)C=C1CC[C@@H]1[C@@H]2C(=O)C[C@@]2(C)[C@H]1CC[C@]2(O)C(=O)CO`, the Potency was “inactive”.
In the case of `Nc1ncnc2nc[nH]c12`, the Potency is reported as “inactive”.
For `CCC(C)OC(=O)c1ccc(O)cc1` (stereo not given), the Potency was “inactive”.
For `Nc1ccccc1N`, the Potency was “inactive”.
With `O=CCCCC=O` the “activity change, negative = cytotoxicity” value was -3.01% (inactive).
For `CN(C)CCN(Cc1cccs1)c1ccccn1`, the Potency was “inactive”.
In the case of `CCCCC/C=C/C=C/C=O`, the Potency is reported as 68 µM (active) and inactive.
For `Cn1cnc([N+](=O)[O-])c1Sc1ncnc2nc[nH]c12`, the “activity change, negative = cytotoxicity” value was -9.49% [at 42.5 µM] (inactive).
In the case of `c1ccc2c(c1)c1cccc3ccc4cccc2c4c31`, the Potency is reported as “inactive”.
With `Nc1ccc(Cl)cc1Cl` the Potency was “inactive”.
With `CCC(C)c1ccccc1O` (stereo not given) the Potency was “inactive”.
In the case of `CC(=O)O[C@]1(C(C)=O)CC[C@H]2[C@@H]3C=C(Cl)C4=CC(=O)[C@@H]5C[C@@H]5[C@]4(C)[C@H]3CC[C@@]21C`, the “activity change, negative = cytotoxicity” value is reported as -6.34% [at 42.5 µM] (inactive).
For `OC(CCl)CCl`, the Potency was “inactive”.
In the case of `COC(=O)C1=C(C)NC(C)=C(C(=O)OCCN(C)Cc2ccccc2)C1c1cccc([N+](=O)[O-])c1` (stereo not given), the Potency is reported as 60.8 µM (active).
With `COc1ccc(OC)c(C(O)CNC(=O)CN)c1` (stereo not given) the Potency was “inactive”.
For `O=C(OCc1ccccc1)c1ccccc1O`, the Potency was “inactive”.
In the case of `C[C@]12CC[C@H]3[C@@H](CCC4=CC(=O)CC[C@@]43C)[C@@H]1CC[C@@H]2C(=O)CO`, the Potency is reported as “inactive”.
For `CNCCCC12CCC(c3ccccc31)c1ccccc12`, the Potency was 54.5 µM (active).
For `O=C=Nc1ccc(Cc2ccc(N=C=O)cc2)cc1`, the Potency was “inactive”.
For `C=CC(C)(CCC=C(C)C)OC(C)=O` (stereo not given), the Potency was “inactive”.
With `NNc1ccc(C(=O)O)cc1` the Potency was “inactive”.
In the case of `CCCC(=O)O`, the Potency is reported as “inactive”.
In the case of `CC(=O)Oc1ccccc1C(=O)Nc1ncc([N+](=O)[O-])s1`, the Potency is reported as 22.1 µM (active) and 13.3 µM (active).
With `O=S(=O)(O)c1ccc(O)cc1` the Potency was “inactive”.
In the case of `CCCCOCCOCCOCCO`, the Potency is reported as “inactive”.
